Where “and” joins values, the source holds several entries; their conditions need not be identical. Identical values can stand only once. Inconclusive results are not listed. Where a call stands in place of a potency, no number is given. Some structures have more than one record in an assay (separate samples or runs), and their calls can disagree. Calls of active or inactive are those of the source. Unless noted, the call rests on the fitted dose curve; in most records, active means well fitted curve in the direction sought with a large enough effect in the repeat runs; inconclusive means weak or mixed curves; inactive means no such curve, though single readings can be large; an effect the other way counts as inactive or inconclusive.
How the values were obtained:
[1] = target: Thyrotropin receptor (Homo sapiens) (UniProt P16473); assay: qHTS assay to identify small molecule agonists of the thyroid stimulating hormone receptor (TSHR) signaling pathway (AID 1224843; calls by dose curve; further: nearly all actives have a fitted effect of over 45% in size; further: potency means the concentration at half of the fitted maximal effect)
How it was run: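 Cell line HEK293 with TSHR; density 800/well. Exposure 30 min RT. Readout HTRF cAMP (cAMP-d2/anti-cAMP-cryptate), 1 h RT before reading.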

[2] = qHTS assay to identify small molecule agonists of the hypoxia (HIF-1) signaling pathway - cell viability counter screen (AID 1224844; calls by dose curve; further: nearly all actives have a fitted effect of over 50% in size)
How it was run: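 HRE-bla ME-180 cells, 2,000/well in 0.5% dialyzed FBS medium, treated 17 h at 37C with compounds. Viability read in the same wells as the bla reporter, by CellTiter-Glo luminescence after 30 min at room temperature.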

[3] = qHTS assay to identify small molecule agonists of H2AX (AID 1224845; active means well fitted activation curve with a large enough effect in the signal ratio in the repeat runs, not every such curve was filed as active; the % refers to the signal ratio)
How it was run: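 Wild-type CHO-K1 cells plated overnight, then exposed 3 hr at 37C to compounds at 15 concentrations (0.76% DMSO). Lysed, then HTRF anti-pH2AX(S139)-cryptate/anti-H2AX-d2 detection after 24 hr at room temperature; emissions 665 and 620 nm.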

[4] = qHTS assay to identify small molecule agonists of the hypoxia (HIF-1) signaling pathway (AID 1224846; active means well fitted activation curve with a large enough effect in the signal ratio in the repeat runs, not every such curve was filed as active; the % refers to the signal ratio)
How it was run: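 HRE-bla ME-180 beta-lactamase reporter cells in medium with 0.5% dialyzed FBS, pre-incubated 5 h then exposed to compounds 17 h at 37C, 5% CO2; reporter induction read with CCF4-AM FRET substrate.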

[5] = qHTS assay to identify small molecule agonists of H2AX - cell viability counter screen (AID 1224847; calls by dose curve; further: nearly all actives have a fitted effect of over 30% in size; further: potency means the concentration at half of the fitted maximal effect)
How it was run: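 We seed wild-type CHO-K1 cells overnight, treat them for 3 hr at 37C with compounds in 15-concentration series, and quantify remaining viability by CellTiter-Glo luminescence.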

[6] = qHTS RealTime-Glo MT Cell Viability Assay in HepG2 cells - 24 hour (AID 1224867); further: nearly all actives have a fitted effect of over 50% in size
How it was run: (§1)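 qHTS, HepG2, 600 cells/well, RealTime-Glo (NanoLuc + prosubstrate) added with cells; 5 h preincubation; DMSO compound addition; 37 C; luminescence at 0/8/16/24/32/40 h.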

[7] = qHTS RealTime-Glo MT Cell Viability Assay in HEK293 cells - 32 hour (AID 1224868); further: top concentration of the series differs between compounds; nearly all actives have a fitted effect of over 50% in size
How it was run: (§2)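 Assay medium contained NanoLuc luciferase plus cell-permeant prosubstrate, added with HEK293 cells at 600 cells/well. After 5 h at 37 C/5% CO2 compounds were added; plates stayed at 37 C for 40 h with serial luminescence reads.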

[8] = A CellTox Green Cytotoxicity Assay to monitor cytotoxicity in HEK293 cells - 0 hour (AID 1224869); further: nearly all actives have a fitted effect of over 50% in size
How it was run: (§3)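 HEK293 cells, 600/well, were preincubated 5 hours and then exposed to compounds at 37 C for up to 40 hours. A cell-impermeant cyanine dye staining dead-cell DNA was read by fluorescence at 0, 8, 16, 24, 32 and 40 h time points.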

[9] = qHTS RealTime-Glo MT Cell Viability Assay in HepG2 cells - 40 hour (AID 1224870); further: nearly all actives have a fitted effect of over 50% in size
How it was run: (§4)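 HepG2 cells mixed with RealTime-Glo MT reagents (NanoLuc plus cell-permeant prosubstrate) were seeded at 600 cells/well, incubated 5 h at 37 C/5% CO2, then pinned with compounds in DMSO; nonlytic luminescence tracked viability during 40 h treatment.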

[10] = A CellTox Green Cytotoxicity Assay to monitor cytotoxicity in HEK293 cells - 40 hour (AID 1224871); further: nearly all actives have a fitted effect of over 45% in size
How it was run: as §3

[11] = qHTS RealTime-Glo MT Cell Viability Assay in HEK293 cells - 16 hour (AID 1224872)
How it was run: as §2

[12] = qHTS RealTime-Glo MT Cell Viability Assay in HepG2 cells - 8 hour (AID 1224873); further: nearly all actives have a fitted effect of over 55% in size
How it was run: as §4

[13] = qHTS RealTime-Glo MT Cell Viability Assay in HEK293 cells - 40 hour (AID 1224874); settings: RealTime-Glo luminescence; max response: stronger effect = lower value; further: nearly all actives have a fitted effect of over 50% in size
How it was run: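 600 cells/well were plated with the nonlytic NanoLuc/prosubstrate reagent, pre-incubated 5 h, then given 23 nL of compound in DMSO. Incubation at 37 C for 40 h, with luminescence from viable-cell-reduced substrate read repeatedly from 0 h.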

[14] = A CellTox Green Cytotoxicity Assay to monitor cytotoxicity in HEK293 cells - 24 hour (AID 1224875); further: nearly all actives have a fitted effect of over 45% in size
How it was run: as §3

[15] = qHTS RealTime-Glo MT Cell Viability Assay in HepG2 cells - 32 hour (AID 1224877); further: nearly all actives have a fitted effect of over 55% in size
How it was run: as §1

[16] = A CellTox Green Cytotoxicity Assay to monitor cytotoxicity in HepG2 cells - 24 hour (AID 1224878); further: nearly all actives have a fitted effect of over 45% in size
How it was run: (§5)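 HepG2 cells, 600/well, preincubated 5 h with CellTox Green dye, then exposed to Tox21 compounds in DMSO at 37 C for up to 40 h. Dead-cell DNA fluorescence read at the indicated time point.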

[17] = A CellTox Green Cytotoxicity Assay to monitor cytotoxicity in HepG2 cells - 40 hour (AID 1224879); further: nearly all actives have a fitted effect of over 40% in size
How it was run: as §5

[18] = A CellTox Green Cytotoxicity Assay to monitor cytotoxicity in HepG2 cells - 16 hour (AID 1224876); further: nearly all actives have a fitted effect of over 45% in size
How it was run: as §5

[19] = qHTS assay to identify small molecule antagonists of the estrogen related receptor (ERR) signaling pathway from Tox21 library (AID 1224848); further: nearly all actives have a fitted effect of over 50% in size; further: potency means the concentration at half of the fitted maximal effect
How it was run: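 Screening used an ERR reporter line supplied by NTP, exposed for 18 h at 37 C to library compounds delivered in DMSO. Signal was luciferase luminescence developed with ONE-Glo at room temperature for 30 min.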

[20] = qHTS assay to identify small molecule agonists of the estrogen related receptor (ERR) signaling pathway from Tox21 library (AID 1224849; calls by dose curve; further: nearly all actives have a fitted effect of over 15% in size); settings: ERR reporter cell line, ONE-Glo luciferase, 18 h; at 92.4 µM (top of the series)
How it was run: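 ERR reporter cells (NTP line) pre-incubated 6 hours at 37 C, then exposed to compounds for 18 hours at 37 C. ONE-Glo luciferase luminescence was read after 30 minutes at room temperature.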

Thyrotropin receptor (Homo sapiens), sequence (P16473 whole entry, looked up): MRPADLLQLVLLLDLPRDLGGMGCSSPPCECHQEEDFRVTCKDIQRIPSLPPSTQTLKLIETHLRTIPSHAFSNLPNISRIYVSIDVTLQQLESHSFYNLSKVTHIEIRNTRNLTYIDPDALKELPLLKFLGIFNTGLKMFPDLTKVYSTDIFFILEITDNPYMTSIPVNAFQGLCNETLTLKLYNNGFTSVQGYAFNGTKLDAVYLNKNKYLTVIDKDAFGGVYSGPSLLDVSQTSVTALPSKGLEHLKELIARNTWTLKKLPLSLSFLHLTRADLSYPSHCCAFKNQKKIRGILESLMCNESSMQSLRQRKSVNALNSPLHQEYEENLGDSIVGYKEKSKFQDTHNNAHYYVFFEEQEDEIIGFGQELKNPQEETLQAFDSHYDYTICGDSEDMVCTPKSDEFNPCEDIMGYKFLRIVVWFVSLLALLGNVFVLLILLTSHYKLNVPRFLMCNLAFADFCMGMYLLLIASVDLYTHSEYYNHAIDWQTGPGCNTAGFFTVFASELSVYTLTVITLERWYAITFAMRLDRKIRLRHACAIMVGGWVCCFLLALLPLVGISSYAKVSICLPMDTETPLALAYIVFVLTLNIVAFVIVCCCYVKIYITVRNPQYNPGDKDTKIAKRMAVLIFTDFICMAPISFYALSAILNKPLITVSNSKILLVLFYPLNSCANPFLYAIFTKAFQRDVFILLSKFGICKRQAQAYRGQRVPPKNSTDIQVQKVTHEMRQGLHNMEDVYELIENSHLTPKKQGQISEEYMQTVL

CC(C)NC(C)C
Potency [1]: inactive
Potency [2]: inactive
Potency [3]: inactive
outcome [4]: inactive
Potency [5]: inactive
Potency [6]: inactive
Potency [7]: inactive
Potency [8]: inactive
Potency [9]: inactive
Potency [10]: inactive
Potency [11]: inactive
Potency [12]: inactive
max response [13]: 17.8% (inactive) and 3.33% (inactive)
Potency [14]: inactive
Potency [15]: inactive
Potency [16]: inactive
Potency [17]: inactive

CCCCC(CC)COC(=O)c1ccc(C(=O)OCC(CC)CCCC)c(C(=O)OCC(CC)CCCC)c1 (stereo not drawn)
Potency [1]: inactive
Potency [2]: inactive
Potency [3]: inactive
outcome [4]: inactive
Potency [5]: inactive
Potency [6]: inactive
Potency [7]: inactive
Potency [8]: inactive
Potency [9]: inactive
Potency [10]: inactive
Potency [11]: inactive
Potency [12]: inactive
max response [13]: 0.196% (inactive) and 3.66% (inactive)
Potency [14]: inactive
Potency [18]: inactive
Potency [15]: inactive
Potency [16]: inactive
Potency [17]: inactive

Nn1cnnc1
Potency [1]: inactive
Potency [2]: inactive
Potency [3]: inactive
outcome [4]: inactive
Potency [5]: inactive
Potency [6]: inactive
Potency [7]: inactive
Potency [8]: inactive
Potency [9]: inactive
Potency [10]: inactive
Potency [11]: inactive
Potency [12]: inactive
max response [13]: -2.23% (inactive) and 1.89% (inactive)
Potency [14]: inactive
Potency [18]: inactive
Potency [15]: inactive
Potency [16]: inactive
Potency [17]: inactive

C=CCN(CC=C)C(=O)C(Cl)Cl
Potency [1]: inactive
Potency [2]: inactive
Potency [3]: inactive
outcome [4]: inactive
Potency [5]: inactive
Potency [6]: inactive
Potency [7]: inactive
Potency [8]: inactive
Potency [9]: inactive
Potency [10]: inactive
Potency [11]: inactive
Potency [12]: inactive
max response [13]: 8.06% (inactive) and -1.16% (inactive)
Potency [14]: inactive
Potency [18]: inactive
Potency [15]: inactive
Potency [16]: inactive
Potency [17]: inactive

N#CCCCl
Potency [1]: inactive
Potency [2]: inactive
Potency [3]: inactive
outcome [4]: inactive
Potency [5]: inactive
Potency [6]: inactive
Potency [7]: inactive
Potency [8]: inactive
Potency [9]: inactive
Potency [10]: inactive
Potency [11]: inactive
Potency [12]: inactive
max response [13]: 2.74% (inactive) and -10.7% (inactive)
Potency [14]: inactive
Potency [18]: inactive
Potency [15]: inactive
Potency [16]: inactive
Potency [17]: inactive

Nc1ccc(Cl)c(Cl)c1
Potency [1]: inactive
Potency [2]: inactive
Potency [3]: inactive
outcome [4]: inactive
Potency [5]: inactive
Potency [19]: 21.7 µM (active)
activity change, positive = activation [20]: -24.9% (inactive) and -36.3% (inactive)
Potency [6]: inactive
Potency [7]: inactive
Potency [8]: inactive
Potency [10]: inactive
Potency [11]: inactive
Potency [12]: inactive
max response [13]: 0.648% (inactive)
Potency [14]: inactive
Potency [15]: inactive
Potency [16]: inactive
Potency [17]: inactive

CCC(CC)Nc1c([N+](=O)[O-])cc(C)c(C)c1[N+](=O)[O-]
Potency [1]: inactive
Potency [2]: inactive
Potency [3]: inactive
outcome [4]: inactive
Potency [5]: inactive
Potency [19]: inactive
activity change, positive = activation [20]: -5.44% (inactive) and 8% (inactive)
Potency [6]: inactive
Potency [7]: inactive
Potency [8]: inactive
Potency [10]: inactive
Potency [11]: inactive
Potency [12]: inactive
max response [13]: 7.22% (inactive)
Potency [14]: inactive
Potency [15]: inactive
Potency [16]: inactive
Potency [17]: inactive

CCCCN(CC)c1c([N+](=O)[O-])cc(C(F)(F)F)cc1[N+](=O)[O-]
Potency [1]: 8.77 µM (active) and 12.2 µM (active)
Potency [2]: inactive
Potency [3]: inactive
outcome [4]: inactive
Potency [5]: inactive
Potency [19]: inactive
activity change, positive = activation [20]: -0.494% (inactive) and 5.99% (inactive)
Potency [6]: inactive
Potency [7]: inactive
Potency [8]: inactive
Potency [9]: inactive
Potency [10]: inactive
Potency [11]: inactive
Potency [12]: inactive
max response [13]: -1.03% (inactive) and 20.2% (inactive)
Potency [14]: inactive
Potency [15]: inactive
Potency [16]: inactive
Potency [17]: inactive

CC1(C)C(C=C(Cl)Cl)C1C(=O)OC(C#N)c1cccc(Oc2ccccc2)c1 (stereo not drawn)
Potency [1]: inactive
Potency [2]: inactive
Potency [3]: inactive
outcome [4]: inactive
Potency [5]: inactive
Potency [6]: inactive
Potency [7]: inactive
Potency [8]: inactive
Potency [9]: inactive
Potency [10]: inactive
Potency [11]: inactive
Potency [12]: inactive
max response [13]: -14.9% (inactive) and 6.86% (inactive)
Potency [14]: inactive
Potency [15]: inactive
Potency [16]: inactive
Potency [17]: inactive

CCN(CC)N=O
Potency [1]: inactive
Potency [2]: inactive
Potency [3]: inactive
outcome [4]: inactive
Potency [5]: inactive
Potency [19]: inactive
activity change, positive = activation [20]: 0.678% (inactive)
Potency [6]: inactive
Potency [7]: inactive
Potency [8]: inactive
Potency [10]: inactive
Potency [11]: inactive
Potency [12]: inactive
max response [13]: -2.46% (inactive) and 23.7% (inactive)
Potency [14]: inactive
Potency [18]: inactive
Potency [15]: inactive
Potency [16]: inactive
Potency [17]: inactive

CNC(=O)Oc1cccc2c1OC(C)(C)O2
Potency [1]: inactive
Potency [2]: inactive
Potency [3]: inactive
outcome [4]: inactive
Potency [5]: inactive
Potency [6]: inactive
Potency [7]: inactive
Potency [8]: inactive
Potency [9]: inactive
Potency [10]: inactive
Potency [11]: inactive
Potency [12]: inactive
max response [13]: -0.755% (inactive) and 5.29% (inactive)
Potency [14]: inactive
Potency [18]: inactive
Potency [15]: inactive
Potency [16]: inactive
Potency [17]: inactive

c1ccc(N=Nc2ccccc2)cc1
Potency [1]: inactive
Potency [2]: inactive
Potency [3]: inactive
outcome [4]: inactive
Potency [5]: inactive
Potency [19]: inactive
activity change, positive = activation [20]: 2.72% (inactive) and 1.53% (inactive)
Potency [6]: inactive
Potency [7]: inactive
Potency [8]: inactive
Potency [11]: inactive
Potency [12]: inactive
max response [13]: -14.7% (inactive) and -11.3% (inactive)
Potency [14]: inactive
Potency [15]: inactive
Potency [16]: inactive
Potency [17]: inactive

O=P(Oc1ccccc1)(Oc1ccccc1)Oc1ccccc1
Potency [1]: 12.1 µM (active) and 9.69 µM (active)
Potency [2]: inactive
Potency [3]: inactive
outcome [4]: inactive
Potency [5]: 89.3 µM (active) and inactive
activity change, positive = activation [20]: -19.4% (inactive) and -25.7% (inactive)
Potency [6]: inactive
Potency [7]: inactive
Potency [8]: inactive
Potency [10]: inactive
Potency [11]: inactive
Potency [12]: inactive
max response [13]: -17.9% (inactive) and -13.8% (inactive)
Potency [14]: inactive
Potency [18]: inactive
Potency [15]: inactive
Potency [16]: inactive
Potency [17]: inactive

— PubChem BioAssay (Tox21)
